# Compound activity: PubChem, National Center for Advancing Translational Sciences (NCATS)
# Rows were chosen to be rich in hits. Some 4% of all compounds tested hit in one or more screens of this group.
# NTMT1 inh – blocks human N-terminal methyltransferase 1 activity; Q9BV86; NTMT1 MTase-Glo SAH luminescence, purified enzyme; Potency, µM (doses to about 114 µM), hits mostly inhibitors; 59,000 compounds, 2.5% hits; further: nearly all actives have a fitted effect of over 65% in size
# GALC G270D act – galactocerebrosidase G270D activity enhancement, cell-based; P54803; AID 1159614; 145M-Twi-hGALC-G270D cells, HMU-beta-Gal fluorescence, 48 h; Potency, µM (highest dose often 57.5 µM), most hits filed as activators; 45,000 compounds, 0.1% hits; further: nearly all actives have a fitted effect of over 65% in size
#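 qHTS, 1536-well; 145M-Twi-hGALC-G270D cells (WT line also made) in DMEM/F12 + 10% FBS; compound incubation on live cells; HMU-β-gal 0.1 mM final, pH 5.2, NaTC; carbonate stop; fluorescence increase = enhanced residual activity.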
# GPR32 ag – GPR32 (DRV1) agonism, beta-arrestin recruitment | O75388 | CHO-K1 GPR32 beta-arrestin PathHunter luminescence, 90 min; zero percent set by DMSO-only wells | activation, % at 76.9 µM | 48,000 compounds, 2.5% hits | AID 1346428;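 active means activation of at least 60% and not above a set upper limit, about 1 call in 100 departs from these limits; inconclusive means activation of 40% to 60%, or above that upper limit; inactive means activation under 40%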
# Target sequence (O75388 whole entry, looked up): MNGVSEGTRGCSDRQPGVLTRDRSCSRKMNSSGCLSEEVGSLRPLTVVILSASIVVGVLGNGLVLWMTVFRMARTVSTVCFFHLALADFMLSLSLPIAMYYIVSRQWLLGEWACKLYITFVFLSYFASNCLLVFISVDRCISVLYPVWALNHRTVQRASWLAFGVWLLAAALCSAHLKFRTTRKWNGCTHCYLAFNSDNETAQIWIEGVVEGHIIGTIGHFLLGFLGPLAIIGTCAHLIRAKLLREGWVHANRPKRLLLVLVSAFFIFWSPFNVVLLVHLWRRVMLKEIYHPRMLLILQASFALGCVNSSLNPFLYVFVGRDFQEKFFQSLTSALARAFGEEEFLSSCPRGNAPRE
#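 PathHunter enzyme-fragment complementation, CHO-K1 GPR32 stable line; 2,500 cells/well, overnight attach; cpd 90 min 37 °C 5% CO2; detection reagent 1 h RT; chemiluminescence. DMSO = EC0.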
# p53null 32C tox – p53 null cell cytotoxicity, permissive temperature; 55,000 compounds, 0.62% hits; H1299-neo p53 null cells, ATP luminescence, 24 h, 32C; Potency, µM (top dose mostly 46.1 µM), most hits filed as cytotoxic; further: nearly all actives have a fitted effect of over 55% in size
#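 Luminescent ATP readout gave cell viability of p53-null H1299-neo cells after a 24 h compound exposure at the permissive 32C. Titrations ran up to 46 uM, and AC50s were fitted with the standard Hill equation.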
# OvCa metastasis – blocks SKOV3ip1 adhesion and invasion in omental model; Potency, µM (titrated, usually from 45.8 µM), most hits filed as inhibitors; SKOV3ip1-GFP adhesion/invasion on 3D omental model, fluorescence; AID 1963576; 46,000 compounds, 0.1% hits; further: nearly all actives have a fitted effect of over 65% in size
#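 Adhesion/invasion was scored as fixed GFP-labeled SKOV3ip1 cell counts (488/509 nm), normalized to DMSO and tomatine controls. Cancer cells in serum-free medium, with four compound doses (0.36-46 umol/L), sat 2 hr at RT then 16 hr at 37 C on a 48 hr fibroblast/mesothelial/ECM culture.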
# p53null 39C tox – selectivity test: cytotoxicity in p53 null cells, nonpermissive temperature | 55,000 compounds, 0.97% hits | H1299 p53-null (neo) cells, 39C, ATPlite viability, 24 h | Potency, µM (titrated, usually from 46.1 µM), actives largely listed as cytotoxic; further: nearly all actives have a fitted effect of over 50% in size
#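 H1299 lung cancer cells, p53-null (H1299-neo) or expressing p53 A138V (H1299-p53A138V), were plated overnight at 37C, then exposed to compounds at up to 46 uM for 24 hr at 39C. Viability was read by ATP-based luminescence.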
# Hits are given with their value; – = inactive; ? = inconclusive; · = not tested or not shown; ! = not active in a repeat. Unless noted, the call rests on the fitted dose curve; in most records, active means well fitted curve in the direction sought with a large enough effect; inconclusive means small, poorly fitted or top-dose-only effect, or another doubt; inactive means no such curve, though single readings can be large; an effect the other way counts as inactive or inconclusive.
SMILES,NTMT1 inh,GALC G270D act,GPR32 ag,p53null 32C tox,OvCa metastasis,p53null 39C tox
CCN(CC)CCOc1ccc(Nc2ncc3cc(-c4c(Cl)cccc4Cl)c(=O)n(C)c3n2)cc1,79µM!,·,·,·,–,·
COc1ccc(C)cc1NC(=O)NCc1cccn1Cc1ccccc1,89µM,–,–,–,–,–
Cc1ccc(-n2ncc3c(N4CCN(C)CC4)ncnc32)cc1Cl,–,–,–,–,–,–
CCOc1cc(N2CCC(O)CC2)ccc1Nc1ncc2c(n1)N(C)c1ccccc1C(=O)N2C,?,·,·,·,–,·
CC(C)(C)c1ccc(NC(=O)C2CCCN(c3cnccn3)C2)cc1 (stereo unspecified),89µM,–,–,–,–,–
O=C(Nc1cncc(NC(=O)c2cccs2)c1)c1cccs1,–,·,·,·,·,·
O=S(=O)(NCCc1csc(-c2cccc(F)c2)n1)c1cc(F)ccc1F,–,–,–,–,–,–
CC(C)[C@H]1C(=O)N[C@@H](CCCN=C(N)N)C(=O)NCC(=O)N[C@@H](CC(=O)O)C(=O)N[C@H](Cc2ccccc2)C(=O)N1C,–,·,·,·,·,·
CC1(C)OB(c2ccc(O)c3ncc(N4CCNCC4)cc23)OC1(C)C,79.4µM,·,·,·,·,·
O=C(Nc1ccccc1F)c1ccc2c(Cl)c3c(nc2c1)CCC3,25.1µM,–,–,1.26µM,–,1.58µM
CCNC(=S)N1CCN(c2ccccn2)CC1,·,·,·,·,·,–
CC1(C)CC(=O)c2sc(NC(=O)c3cccs3)nc2C1,·,·,·,2.2µM,·,1.1µM
O=C(C1CCN(Cc2ccc(OCc3ccccc3)cc2)CC1)N1CCCC1,·,·,·,–,·,?
CCCC(=O)c1cc(O)c(O)cc1O,40µM,–,–,·,·,·
COc1ccccc1/C=C/c1nc(C#N)c(N2CCN(C)CC2)o1,–,28.2µM,–,–,–,–
Cc1cc(C)c2c(CC(=O)Nc3nnc(C(C)C)s3)coc2c1,–,–,65,–,?,–
O=C(Nc1ccc(N2CCOCC2)c(C(=O)O)c1)c1ccc(Br)cc1,89µM,–,–,–,–,–
CSc1ccc(C(=O)N[C@@H]2CCCC[C@@H]2NC(=O)CNC(=O)c2cc(C(F)(F)F)ccc2NC(=O)NC(C)C)cc1,–,·,·,·,·,·
COc1ccc(-c2nnc(SCC(=O)N3CCC(C)CC3)o2)cc1,–,–,78.0,–,–,–
COC(=O)c1c(NC(=O)CCCOc2cccc(C)c2)sc2c1C(C(=O)OC)CC2 (stereo unspecified),14µM,–,–,–,–,–
COC(=O)c1cc(NC(=O)Cn2nc(C)n3cccc3c2=O)cc(C(=O)OC)c1,–,–,–,–,–,–
O=c1cc(-c2ccccc2)oc2ccccc12,100µM,–,62,·,·,·
CCOC(=O)c1[nH]c2c(c1C)C(=S)CC(c1ccco1)C2 (stereo unspecified),40µM,·,·,·,·,·
CCCN1C(C(=O)c2ccccc2)=C(OC(=O)c2ccc(OC)cc2)c2ccccc2S1(=O)=O,–,–,–,–,–,–
CCc1nnc(NC(=O)c2nc(S(=O)(=O)Cc3ccc(C)cc3)ncc2Cl)s1,–,–,–,?,?,16µM
SMILES,NTMT1 inh,GALC G270D act,GPR32 ag,p53null 32C tox,OvCa metastasis,p53null 39C tox
CN1CCCCC1CCN1c2ccccc2Sc2ccc(S(C)=O)cc21 (stereo unspecified),–,–,64,·,·,·
Oc1cccc(-c2nc(N3CCOCC3)c3oc4ncccc4c3n2)c1,?,·,·,·,–,·
N=C(N)c1ccc2nc(-c3cc(CC(=O)NC(CC(=O)O)C(=O)O)cc(-c4cc(S(N)(=O)=O)ccc4O)c3O)[nH]c2c1 (stereo unspecified),–,·,·,·,·,·
CCOC(=O)C1CCN(S(=O)(=O)c2cc(-c3cc(C)no3)ccc2OC)CC1,89.1µM,–,–,–,–,–
Cc1ccc(-n2ncc3c(NCCc4ccccc4)ncnc32)cc1,–,–,94,–,–,–
CCc1ccc(NC(=O)CN2C(=O)CCSc3ccccc32)cc1,–,–,63,–,–,–
O=C(c1cc2ccc3cccnc3c2[nH]1)N1CCCCC1,40µM,–,–,2µM,–,0.79µM
